ALDH1A1 block: ALDH1A1 (human) enzyme inhibition; Purified ALDH1A1, NADH fluorescence, propionaldehyde substrate; Potency, µM (series often up to 75.3 µM), without a hit: at the top dose activity, negative = inhibition, most hits filed as inhibitors; 220,000 tested, 7.3% active; AID 1030;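 also: potency is read from the fitted curve at half-maximal effect; plate controls were no enzyme wells and a reference inhibitor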
HPGD inh: HPGD (human) dehydrogenase inhibition | 150,000 tested, 4.3% active | P15428 | Potency, µM, for inactives: at the highest dose activity change, negative = inhibition, actives largely listed as inhibitors | purified HPGD, NADH fluorescence kinetic, PGE2 substrate | AID 894; also: potency is read from the fitted curve at half-maximal effect
Target sequence (P15428 whole entry, looked up): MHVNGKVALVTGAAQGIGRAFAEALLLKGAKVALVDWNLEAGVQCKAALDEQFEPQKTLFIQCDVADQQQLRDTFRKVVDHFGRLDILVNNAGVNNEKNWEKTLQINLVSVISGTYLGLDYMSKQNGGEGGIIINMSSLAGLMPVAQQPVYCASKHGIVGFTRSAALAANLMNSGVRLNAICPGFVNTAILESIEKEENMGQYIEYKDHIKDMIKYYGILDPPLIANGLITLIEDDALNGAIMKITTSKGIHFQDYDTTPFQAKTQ
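NADH formation kinetics: reaction with 30 uM PGE2 and 1 mM NAD+ (final), 20 nM enzyme, Tris-HCl pH 8 with Tween 20, after 15 min compound preincubation at room temperature. Fluorescence change, last versus first of five reads.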
IMPase cell inh: membrane-permeable compound that blocks inositol monophosphatase. P97697. CHO-M1 cells, IP1 accumulation, HTRF TR-FRET ratio. inhibition (IP1 accumulation), % at 46.1 µM. 120,000 tested, under 10 active. AID 901; active = well fitted curve in the direction sought with a large enough effect in the signal ratio, not every such curve was filed as active; inconclusive = small, poorly fitted or top-dose-only effect, or a change in a side signal; inactive = no such curve, though single readings can be large or run the other way; the % refers to the signal ratio;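 also: cells stimulated with carbachol in lithium chloride buffer; plate controls were DMSO basal wells for no effect and reference inhibitor wells for full effect; higher means more IMPase inhibition seen as more IP1 and lower FRET ratio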
Target sequence (P97697 whole entry, looked up): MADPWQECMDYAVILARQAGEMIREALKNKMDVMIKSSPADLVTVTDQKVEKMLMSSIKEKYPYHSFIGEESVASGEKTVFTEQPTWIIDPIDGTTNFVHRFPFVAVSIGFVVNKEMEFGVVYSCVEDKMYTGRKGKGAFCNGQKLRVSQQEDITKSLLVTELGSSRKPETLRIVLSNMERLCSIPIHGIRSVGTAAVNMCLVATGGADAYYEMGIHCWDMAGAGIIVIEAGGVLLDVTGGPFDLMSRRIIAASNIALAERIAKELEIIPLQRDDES
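CHO-M1 cells (CHO stably expressing M1 receptor), compound up to 46 uM final, stimulated with carbachol (50 uM as added) in buffer with 50mM LiCl, pH 7.4, 30 min at 37C. Cytosolic IP1 read by TR-FRET; AC50 from Hill fits.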
Starred values were filed as active, the others as inactive; ? = inconclusive; nt = not tested or not shown; ! = a repeat was not active; [ ] = remark or other dose. This is a sample that favours compounds with a hit; in the whole collection about 9% have one here. Unless noted, calls follow the shape of the dose curve; as a rule, active = well fitted inhibition curve with a large enough effect (not every such curve was filed as active); inconclusive = small, poorly fitted or top-dose-only effect, or another doubt; inactive = no such curve, though single readings can be large or run the other way. Unless noted, % is scaled to controls: 0 for no effect and ±100 for the full control effect.

SMILES | ALDH1A1 block | HPGD inh | IMPase cell inh
N[C@H](Cc1cccc(-c2ccccc2CP(=O)(O)O)c1)C(=O)O | nt | nt | -1.3
CCOc1ccc(S(=O)(=O)N(C)c2ccc(OCC(=O)N3CCOCC3)cc2)cc1 | -14.9% | -9.7% | 2.4
CCCCc1ccc(NC(=O)CC(C)C)cc1 | 3.1% | nt | nt
CCCCN(c1ccccc1)c1ncnc2nc[nH]c12 | 11.2µM* | -11.0% | -4.1
CCn1cc(/C=N\NC(=O)c2ccc(F)cc2)cn1 | 3.0% | -3.8% | nt
CC1CCN(C(=O)COc2cccc3c2CCN(C)C3=O)CC1 | -12.4% | nt | nt
N#CC(=C=[N-])c1nc2ccccc2nc1-[n+]1cccc(NC(=O)c2ccccc2)c1 | 14.1µM*! | nt | nt
CN(Cc1ccccc1)CC(O)COc1ccc(CNCc2ccc(Cl)s2)cc1 (stereo unspecified) | 3.5% | nt | nt
COc1cccc(CN(CC2CCCO2)S(=O)(=O)c2ccc(S(=O)(=O)N(C)C)cc2)c1 (stereo unspecified) | 2.82µM* | -13.4% | 13.6
CCOC(=O)c1cccc(NC(=O)C(NS(=O)(=O)c2ccc3c(c2)CCN3C(C)=O)C(C)C)c1 (stereo unspecified) | 2.1% | 5.0% | -7.7
Cc1cc2ccccc2n1CCNC(=O)c1ccccc1 | ? | -20.4% | -8.0
Cc1cc(C)n2cc(CSc3nc4ccccc4s3)nc2n1 | ? | ? | -13.4
O=C(O)c1ccncc1 | -3.9% | nt | nt
CC(C)C(c1nnnn1C(C)(C)C)N1CCC(Cc2ccccc2)CC1 (stereo unspecified) | 22.4µM* | -16.6% | nt
COc1c(O)cc2c(-c3ccccc3)cc(=O)oc2c1OC | ? | -25.3% | nt
CNC(=O)c1[nH]cnc1C(=O)Nc1ccc(C)cc1 | -8.9% | -10.4% | 9.9
CC(C)c1nnc(NC(=O)CCC(=O)NC2CCCc3ccccc32)s1 (stereo unspecified) | 0.7% | -3.9% | 4.7
CCCCC(C)(O)C/C=C/[C@H]1[C@H](O)CC(=O)[C@@H]1CCCCCCC(=O)O (stereo partly specified) | 0.6% | -9.3% | nt
O=C(CN1c2cccc3cccc(c23)S1(=O)=O)Nc1cccc(S(=O)(=O)N2CCOCC2)c1 | -0.7% | ? | -9.4
CC1CC[C@@]2(C(=O)O)CCC3(C)C(=CCC4[C@]5(C)CC(O)C(O)[C@](C)(CO)C5C(O)C[C@@]43C)C2C1C (stereo partly specified) | -0.2% | -11.2% | nt
Cc1[nH]n(-c2ccccc2)c(=O)c1C(C[N+](=O)[O-])c1ccc(Br)cc1 (stereo unspecified) | 22.4µM* | ? | 3.8
CCOC(=O)c1c(C)c(C(=O)N2CCc3ccccc3C2)c(C)n1CC | ? | 4.47µM* | 5.3
COc1ccc2c(c1)C(=O)[C@@H](OC(=O)NS(=O)(=O)c1ccc(F)cc1)[C@H](c1ccc(OC)c(Br)c1)O2 | -13.6% | -19.8% | nt
CSc1ccc([C@H]2CN3CCC[C@H]3c3ccccc32)cc1 | -9.3% | -7.3% | nt
C=C(C)C1CCC(C)=C1CC(C)(C)/C=N\n1cnnc1 (stereo unspecified) | 22.4µM* | -13.7% | 7.6
SMILES | ALDH1A1 block | HPGD inh | IMPase cell inh
COc1ccc(OC)c(-c2cc(C3CCN(c4ncccc4[N+](=O)[O-])CC3)[nH]n2)c1 | ? | 14.1µM* | 7.3
Cc1noc(NS(=O)(=O)c2ccc(NC(=O)CCn3c(=O)oc4ccccc43)cc2)c1C | 3.98µM* | -19.1% | 1.0
COc1ccccc1OCc1nnc(SCC(=O)Nc2ccc(C)cc2)n1C | -8.3% | -6.6% | 1.0
CCOc1cc(N2CCOCC2)c(OCC)cc1NC(=O)CC12CC3CC(CC(C3)C1)C2 | 4.47µM* | -16.4% | 0.1
NCCCNC(=O)c1ccc(/C=N/O)nc1 | 13.6% | nt | nt
CC/C=C\C/C=C\C/C=C\C/C=C\C/C=C\CCCC(=O)O | -7.6% | -7.2% | nt
CCOc1ccc(Br)cc1S(=O)(=O)Nc1nc(CN2CCOCC2)nc2sc(C)c(C)c12 | 12.6µM* | -5.1% | -10.5
C=CCN1CCN(c2nc3ccccc3nc2C#N)CC1 | 6.1% | -5.2% | -3.2
CCOc1ccc(C(=O)Nc2ccccc2NC(C)=O)cc1OCC | 0.5% | nt | nt
Cc1ccc(NC(=O)COC(=O)Cc2csc(-c3cccc(F)c3)n2)cc1C | 11.2µM* | -15.9% | nt
CS(=O)(=O)Nc1nnc(SCC(=O)N(c2ccccc2)c2ccccc2)s1 | 31.6µM* | -16.9% | -3.8
Cc1onc(-c2c(F)cccc2Cl)c1C(=O)N1CCOC12CCCCC2 | -3.3% | nt | nt
O=S(=O)(c1ccc2ccccc2c1)N1CCC(c2nc(-c3ccncc3)no2)CC1 | -6.0% | -13.9% | -17.3
CCOC(=O)c1ccc(NC(=S)NNC(=O)C2(C)CC2(Cl)Cl)cc1 (stereo unspecified) | 10µM* | 28.2µM* | 5.5
COc1ccc(C(=O)Nc2ccc(C3(C#N)CCCC3)cc2)cc1 | 1.26µM* | nt | nt
O=C1C(=O)N(Cc2cccnc2)C(c2ccccn2)/C1=C(/O)c1ccc(Br)cc1 (stereo unspecified) | 7.0% | -4.8% | -8.5
COc1ccc(-n2ccnc2SCC(=O)NC2CCCC2)c(OC)c1 | 3.3% | nt | nt
CN(C)CCNc1ccccn1 | 14.0%[13.5 µM] | -9.1% | nt
CCN(CC)c1c([N+](=O)[O-])c(=O)sc2ccccc12 | -2.7% | ? | nt
Cc1ccccc1-c1cc(C(=O)Nc2sc(C)c(C)c2C(N)=O)c2ccccc2n1 | ? | 31.6µM* | 29.5
CC(C)(C)C(=O)/C(=C/c1ccncc1)n1cncn1 | 5.6% | nt | nt
CC(=O)C1=C(C)NC(SCc2cccc([N+](=O)[O-])c2)=C(C#N)C1c1ccco1 (stereo unspecified) | ? | -5.7% | 3.5
N#Cc1cc2ccccc2nc1SCC(=O)Nc1ccc(S(=O)(=O)N2CCCC2)cc1 | 10µM* | -12.5% | 4.8
S=c1[nH]nc(-c2ccc3c(c2)OCO3)n1-c1ccccc1 | ? | ? | -14.1
COC(=O)N/N=C/c1ccc(-c2cc(Cl)ccc2Cl)o1 | -3.1% | -12.6% | -2.4
SMILES | ALDH1A1 block | HPGD inh | IMPase cell inh
COc1ccc(-c2oc3ncn4nc(COc5ccc(C)cc5)nc4c3c2-c2ccc(OC)cc2)cc1 | nt | nt | -3.3
COC(=O)N1C2=C(c3ccccc3[C@@H]1CC(=O)Nc1ccc3ccc4cccc5ccc1c3c45)[C@@H]1C(=O)N(c3ccccc3)C(=O)[C@@H]1[C@H](C)C2 | 9.6%[13.5 µM] | ? | nt
Cc1ccc(OCCn2c(-c3ccc(Br)cc3)nc3ccccc3c2=O)cc1C | nt | nt | 5.1
CCN(CC)c1ccc(N=Cc2ccccc2[N+](=O)[O-])cc1 | 2µM* | -11.7% | nt
COc1cccc(C(=O)Nc2cccc(C(=O)NC3=NN(c4c(Cl)cc(Cl)cc4Cl)C(=O)C3)c2)c1 | -1.1% | -24.9% | 16.9
O=C(NCc1ccccc1)c1cccc(OCC(=O)N2CCN(C(=O)c3ccco3)CC2)c1 | 15.8µM* | -3.8% | 2.0
C=C(C)C(=O)OCC1CN2C(CCC(C)C2c2ccc(Br)cc2)C(=O)O1 (stereo unspecified) | -0.4%[13.5 µM] | nt | nt
Cc1ccc(CCNS(=O)(=O)c2ccc(C)cc2)cc1 | ? | -6.4% | -4.5
O=C1c2ccccc2CN1CCNC(=S)NC1CCCCC1 | 4.9% | nt | nt
CCOC(=O)/C(=N\NC(=O)c1ccccc1)c1ccccc1 | -1.8% | -6.3% | -5.7
COC(=O)c1cc(OC)c(OC)cc1NC(=O)CN1C(=O)c2ccccc2C1=O | ? | -9.2% | -3.0
Cc1cc(/C=C(\C#N)c2nnc(N3CCOCC3)n2-c2ccccc2)c(C)n1-c1ccccc1 | ? | -14.8% | nt
O=C(CN1CCN(S(=O)(=O)c2ccc(Br)cc2)CC1)N/N=C/c1cc([N+](=O)[O-])ccc1Cl | ? | -9.0% | nt
CCOCC(=O)Nc1ccc(Br)c(C)c1 | 14.1µM* | nt | nt
Cc1cccc(NC(=O)COc2ccc(/C=C\c3[nH]c(=O)[nH]c(=O)c3[N+](=O)[O-])cc2)c1 | 2.1% | nt | nt

High-throughput results deposited in PubChem by National Center for Advancing Translational Sciences (NCATS).
